Laboratory results published in PubChem BioAssay AID1159580 (chemical genetic matrix, 2015).
“And” between values parts separate entries of the source, which are not always exact repeats. Identical values can stand only once. In all, about 5,500 compounds went through this assay and about 2,000 (36%) were called active. Another 18% or so got no clear call; they are omitted. No stated cut-off is given here; in the data, active means normalized growth mostly below about 0.91 (no sharp cut-off); inconclusive means no clear call, values can overlap the other calls; inactive means mostly above about 0.92. Some of the results follow.

Test: chemical genetic growth profiling, strain panel (AID 1159580);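 further: tested at 20 µM; growth read once vehicle control cultures reached saturation at 30 °C; 1 = growth at the plate median or of vehicle wells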
Conditions: S. cerevisiae deletion strains, growth OD

Measured: normalized growth

COc1cccc(OC)c1C(=O)N[C@@H]1C(=O)N2[C@@H]1SC(C)(C)[C@@H]2C(=O)O
inactive: locus YAL013W, strain DEP1, stronger effect = lower value 0.994 | locus YAL021C, strain ccr4, stronger effect = lower value 1.01 | locus YAL026C, strain drs2, stronger effect = lower value 1.01 | locus YAL030W, strain snc1, stronger effect = lower value 0.997 | locus YBL061C, strain skt5, stronger effect = lower value 0.998 | locus YBR009C, strain hhf1, stronger effect = lower value 0.997 | locus YBR021W, strain FUR4, stronger effect = lower value 1.01 | locus YBR023C, strain chs3, stronger effect = lower value 0.988 | locus YBR171W, strain sec66, stronger effect = lower value 0.987 | locus YBR229C, strain ROT2, stronger effect = lower value 1.01 | locus YBR231C, strain swc5, stronger effect = lower value 0.984 | locus YBR279W, strain paf1, stronger effect = lower value 1 | locus YCL011C, strain gbp2, stronger effect = lower value 1.01 | locus YCL016C, strain dcc1, stronger effect = lower value 1 | locus YCL029C, strain bik1, stronger effect = lower value 0.99 | locus YCL069W, strain vba3, stronger effect = lower value 1 | locus YCR088W, strain abp1, stronger effect = lower value 0.996 | locus YDL005C, strain med2, stronger effect = lower value 0.991 | locus YDL035C, strain GPR1, stronger effect = lower value 1 | locus YDL040C, strain nat1, stronger effect = lower value 0.995 | locus YDL074C, strain BRE1, stronger effect = lower value 1.03 | locus YDL101C, strain DUN1, stronger effect = lower value 1 | locus YDL134C, strain PPH21, stronger effect = lower value 1.01 | locus YDL185W, strain tfp1, stronger effect = lower value 0.967 | locus YDL192W, strain arf1, stronger effect = lower value 0.988 | locus YDR001C, strain nth1, stronger effect = lower value 1 | locus YDR069C, strain doa4, stronger effect = lower value 1.01 | locus YDR101C, strain arx1, stronger effect = lower value 0.997 | locus YDR137W, strain rgp1, stronger effect = lower value 1.03 | locus YDR150W, strain NUM1, stronger effect = lower value 0.983 | locus YDR159W, strain sac3, stronger effect = lower value 0.988 | locus YDR162C, strain NBP2, stronger effect = lower value 0.979 | locus YDR195W, strain ref2 0.979 | locus YDR297W, strain sur2, stronger effect = lower value 1 | locus YDR318W, strain mcm21, stronger effect = lower value 0.987 | locus YDR334W, strain swr1, stronger effect = lower value 0.995 | locus YDR335W, strain msn5, stronger effect = lower value 0.998 | locus YDR388W, stronger effect = lower value 1 | locus YDR392W, strain spt3, stronger effect = lower value 0.998 | locus YDR502C, strain sam2, stronger effect = lower value 0.995 | locus YEL003W, strain gim4, stronger effect = lower value 1 | locus YEL037C, strain rad23, stronger effect = lower value 0.997 | locus YEL061C, strain CIN8 (second series), stronger effect = lower value 0.996 | locus YEL061C, strain CIN8, stronger effect = lower value 0.986 | locus YER015W, strain faa2, stronger effect = lower value 1 | locus YER016W, strain bim1, stronger effect = lower value 0.997 | locus YER110C, stronger effect = lower value 0.991 | locus YER111C, strain swi4, stronger effect = lower value 0.995 | locus YER155C, strain BEM2 (second series), stronger effect = lower value 0.966 | locus YER155C, strain BEM2, stronger effect = lower value 1.01 | locus YER167W, strain BCK2, stronger effect = lower value 0.999 | locus YFR010W, strain ubp6, stronger effect = lower value 0.989 | locus YGL078C, strain dbp3, stronger effect = lower value 0.991 | locus YGL086W, strain mad1, stronger effect = lower value 0.994 | locus YGL167C, strain pmr1, stronger effect = lower value 0.99 | locus YGL173C, strain kem1, stronger effect = lower value 0.977 | locus YGL227W, strain vid30, stronger effect = lower value 0.992 | locus YGL240W, strain doc1, stronger effect = lower value 1 | locus YGL248W, strain PDE1, stronger effect = lower value 1.01 | locus YGL253W, strain hxk2, stronger effect = lower value 1.01 | locus YGR078C, strain PAC10, stronger effect = lower value 1 | locus YGR135W, strain pre9, stronger effect = lower value 1 | locus YGR229C, strain SMI1, stronger effect = lower value 1.02 | locus YGR252W, strain gcn5, stronger effect = lower value 1.05 | locus YHR013C, strain ard1, stronger effect = lower value 1.01 | locus YHR027C, strain rpn1, stronger effect = lower value 1 | locus YHR030C, strain SLT2, stronger effect = lower value 0.993 and 1.03 | locus YHR079C, strain IRE1 (second series), stronger effect = lower value 0.991 | locus YHR079C, strain IRE1, stronger effect = lower value 1.01 | locus YHR094C, strain hxt1, stronger effect = lower value 0.982 | locus YHR129C, strain ARP1, stronger effect = lower value 1 | locus YHR142W, strain chs7, stronger effect = lower value 0.98 | locus YHR200W, strain rpn10, stronger effect = lower value 0.98 | locus YIL066C, strain RNR3, stronger effect = lower value 1.01 | locus YIL073C, strain SPO22, stronger effect = lower value 0.991 | locus YIL125W, strain kgd1, stronger effect = lower value 0.988 | locus YIR030C, strain dcg1, stronger effect = lower value 0.992 | locus YJL092W, strain hpr5, stronger effect = lower value 0.987 | locus YJL095W, strain BCK1 (second series), stronger effect = lower value 0.998 | locus YJL095W, strain BCK1, stronger effect = lower value 1.01 and 1.02 | locus YJL115W, strain asf1, stronger effect = lower value 0.999 | locus YJL129C, strain trk1, stronger effect = lower value 0.98 | locus YJL134W, strain LCB3, stronger effect = lower value 0.998 | locus YJL154C, strain vps35, stronger effect = lower value 0.993 | locus YJL164C, strain tpk1, stronger effect = lower value 0.994 | locus YJL166W, strain qcr8, stronger effect = lower value 0.97 | locus YJL168C, strain set2, stronger effect = lower value 0.988 | locus YJL187C, strain SWE1 (second series), stronger effect = lower value 1.01 | locus YJR043C, strain POL32, stronger effect = lower value 0.993
